Our source for the cytotoxicity call values is the antibiotic and cytotoxicity screens of Wong et al. (2023).

The structures appear in SMILES notation. The campaign covered roughly 39,000 compounds. About 1,500 (3.8%) were called active. Only a selection was taken, and actives are over-represented in it overall.

In the assay the test system is HSkMC (human skeletal muscle cells). In words: cytotoxicity call (relative viability < 0.9). The conditions noted are these: 10 µM.
Consider `CC(C)NC(=O)Nc1ccc2c(c1)C(=O)N([C@@H](C)CO)C[C@@H](C)[C@@H](CN(C)S(=O)(=O)c1ccc(F)cc1)O2`, for which the cytotoxicity call was “inactive”.
Turning to `C=CC[C@@H](CC(=O)N[C@H](CO)Cc1ccccc1)C(=O)N[C@@H](COC(=O)[C@@H](CC=C)NC(=O)OCC1c2ccccc2-c2ccccc21)Cc1c[nH]c2ccccc12`, the cytotoxicity call is “active”.
For `CC(C)[Si](C#Cc1ccc(Oc2ccccc2)cc1)(O[Si](C#Cc1ccc(Oc2ccccc2)cc1)(C(C)C)C(C)C)C(C)C`, the cytotoxicity call was “inactive”.
On to `COCCOC(=O)C1=C(C)NC(C)=C(C(=O)OCC=Cc2ccccc2)C1c1cccc([N+](=O)[O-])c1` (centres undefined), for which the cytotoxicity call is “inactive”.
As to `O=C(O)CCSC[C@@H]1O[C@H]2O[C@@H]3[C@@H](O)[C@H](O)[C@H](O[C@@H]4[C@@H](O)[C@H](O)[C@H](O[C@@H]5[C@@H](O)[C@H](O)[C@H](O[C@@H]6[C@@H](O)[C@H](O)[C@H](O[C@@H]7[C@@H](O)[C@H](O)[C@H](O[C@@H]8[C@@H](O)[C@H](O)[C@H](O[C@@H]9[C@@H](O)[C@H](O)[C@H](O[C@@H]1[C@@H](O)[C@@H]2O)O[C@H]9CSCCC(=O)O)O[C@H]8CSCCC(=O)O)O[C@H]7CSCCC(=O)O)O[C@H]6CSCCC(=O)O)O[C@H]5CSCCC(=O)O)O[C@H]4CSCCC(=O)O)O[C@H]3CSCCC(=O)O`, the cytotoxicity call was “inactive”.
With `Nc1ccc2oc3c(c2c1)CCCC3`, the cytotoxicity call is “inactive”.
`COc1ccc(NC(=O)Nc2ccc3c(c2)C(=O)N([C@H](C)CO)C[C@H](C)[C@H](CN(C)S(=O)(=O)c2ccccc2)OCCCC[C@H](C)O3)cc1`: the cytotoxicity call is “inactive”.
For `C[C@@H]1CN([C@@H](C)CO)S(=O)(=O)c2ccc(C#CCC3CCCC3)cc2O[C@@H]1CN(C)C(=O)CN(C)C` the value was “inactive”; for `Cc1cccc(C(=O)N2CCC[C@@H](Cn3cc(C(C)(C)N)nn3)C2)c1C`, “inactive”; for `Cn1cnc(S(=O)(=O)N2C[C@H](O)COC[C@@H]3O[C@H](CC(=O)NCc4cc(F)cc(F)c4)CC[C@H]32)c1`, “inactive”.
With `CO[C@@H]1CN(C)C(=O)c2ccc(NC(=O)NC(C)C)cc2OC[C@@H](C)N(Cc2ccc(-c3ccccn3)cc2)C[C@@H]1C`, the cytotoxicity call is “inactive”.
For `C[C@H](CO)N1C[C@H](C)[C@H](CN(C)C(=O)c2ccc(N3CCN(C)CC3)cc2)OCc2cn(nn2)CCCC1=O`, the cytotoxicity call is “inactive”.
To `CNC(=O)C[C@H]1CC[C@@H]2[C@H](COC[C@H](O)CN2C(=O)c2ccccn2)O1` belongs “inactive”; to `Cc1c2oc3c(C)ccc(C(=O)N[C@@H]4C(=O)N[C@@H](C(C)C)C(=O)N5CCC[C@H]5C(=O)N(C)CC(=O)N(C)[C@@H](C(C)C)C(=O)O[C@@H]4C)c3nc-2c(C(=O)N[C@@H]2C(=O)N[C@@H](C(C)C)C(=O)N3CCC[C@H]3C(=O)N(C)CC(=O)N(C)[C@@H](C(C)C)C(=O)O[C@@H]2C)c(N)c1=O`, “inactive”.
Turning to `Cc1ccc(S(=O)(=O)N[C@@H]2CC[C@H](CC(=O)NCc3ccc(Cl)c(Cl)c3)O[C@H]2CO)cc1`, the cytotoxicity call was “inactive”.
Regarding `C[C@@H]1CN([C@@H](C)CO)C(=O)Cc2cc(NC(=O)Cn3cnnn3)ccc2O[C@@H]1CN(C)CC1CCCCC1`, the cytotoxicity call is “inactive”.
On to `CCCCc1nc(-c2ccc(OCCCN(CC)CC)cc2)cn1-c1ccc(Oc2ccc(Cl)cc2)cc1`, for which the cytotoxicity call is “active”.
For the molecule `COc1ccc(CN(C)C[C@H]2Oc3c(NC(=O)C4CCOCC4)cccc3C(=O)N([C@@H](C)CO)C[C@@H]2C)cc1`, the cytotoxicity call is “inactive”.
For the molecule `CC1(C)CC[C@]2(C(=O)O[C@@H]3O[C@H](CO)[C@@H](O)[C@H](O)[C@H]3O)CC[C@]3(C)C(=CC[C@H]4[C@@]5(C)CC[C@@H](O[C@@H]6O[C@H](C(=O)O)[C@@H](O[C@@H]7OC[C@@H](O)[C@H](O)[C@H]7O)[C@H](O[C@@H]7OC[C@](O)(CO)[C@H]7O)[C@H]6O)C(C)(C)[C@@H]5CC[C@]43C)[C@@H]2C1`, the cytotoxicity call was “inactive”.
Consider `C[C@H](CO)N1C[C@H](C)[C@@H](CN(C)C(=O)Nc2cccc3ccccc23)Oc2ccc(NS(=O)(=O)c3ccc(F)cc3)cc2CC1=O`, for which the cytotoxicity call was “inactive”.
Turning to `C[C@H](CO)N1C[C@H](C)[C@@H](CN(C)Cc2ccc(Cl)c(Cl)c2)Oc2ccc(NC(=O)Nc3ccc(F)cc3)cc2C1=O`, the cytotoxicity call was “inactive”.
For the molecule `CN1C(=O)C[C@@H]2[C@@H]1CCN2C(=O)c1ccc[nH]1`, the cytotoxicity call was “inactive”.
For `C[C@@H]1CN([C@H](C)CO)C(=O)Cc2cc(NS(=O)(=O)c3ccccc3)ccc2O[C@H]1CN(C)Cc1ccc(Cl)c(Cl)c1` the value was “active”.
As for `C[C@@H]1CN([C@H](C)CO)C(=O)Cc2cc(NC(=O)C3CCCCC3)ccc2O[C@H]1CN(C)C(=O)Nc1ccc(C(F)(F)F)cc1`, the cytotoxicity call is “inactive”.
On to `C[C@H]1CN([C@@H](C)CO)C(=O)c2cc(NS(=O)(=O)c3cn(C)cn3)ccc2O[C@@H]1CN(C)C(=O)Nc1ccccc1`, for which the cytotoxicity call was “inactive”.
As to `CC(C)=CCc1c2c(c3occ(-c4ccc(O)cc4)c(=O)c3c1O)C=CC(C)(C)O2`, the cytotoxicity call was “inactive”.
Consider `CO[C@@H]1CN(C)C(=O)c2cc(NC(=O)c3ccccc3)ccc2OC[C@H](C)N(C(=O)CN(C)C)C[C@@H]1C`, for which the cytotoxicity call was “inactive”.
Turning to `COCCNC(=O)C[C@H]1CC[C@H]2[C@@H](COc3ccc(NC(=O)Nc4cccc(F)c4)cc3C(=O)N2C)O1`, the cytotoxicity call was “inactive”.
As to `C[C@@H]1CN([C@@H](C)CO)S(=O)(=O)c2ccc(-c3cccnc3)cc2O[C@@H]1CN(C)C(=O)NC1CCCC1`, the cytotoxicity call is “inactive”.
Take `O=C(C[C@H]1C[C@H]2c3cc(NS(=O)(=O)c4ccc(F)cc4)ccc3O[C@H]2[C@@H](CO)O1)N1CCCCC1`: the cytotoxicity call is “inactive”.
As for `Cc1ccc(S(=O)(=O)N(C)C[C@H]2Oc3ccc(NC(=O)Nc4ccc(C(F)(F)F)cc4)cc3CC(=O)N([C@H](C)CO)C[C@@H]2C)cc1`, the cytotoxicity call was “active”.
To `C[C@H]1CN([C@@H](C)CO)C(=O)Cc2cc(NS(=O)(=O)c3cccs3)ccc2O[C@@H]1CN(C)Cc1ccc(Oc2ccccc2)cc1` belongs “inactive”; to `Cc1ccc(S(=O)(=O)Nc2ccc3c(c2)C(=O)N([C@H](C)CO)C[C@@H](C)[C@@H](CN(C)C(=O)C2CCCCC2)OCCCC[C@H](C)O3)cc1`, “inactive”; to `COc1ccc(CN(C)C[C@@H]2Oc3ccc(NS(=O)(=O)c4cn(C)cn4)cc3CC(=O)N([C@H](C)CO)C[C@H]2C)cc1`, “inactive”.
Regarding `CCNC(=S)N1CCC[C@H](C(N)=O)C1`, the cytotoxicity call is “inactive”.
`CC[C@@H](C)N[C@H]1CCS(=O)(=O)C1`: the cytotoxicity call was “inactive”.
For `O=C(Oc1cccc2cccnc12)c1ccccc1`, the cytotoxicity call was “inactive”.
To `C[C@H]1CN([C@@H](C)CO)C(=O)c2cc(NC(=O)Nc3ccc(C(F)(F)F)cc3)ccc2O[C@H]1CN(C)C(=O)Nc1ccc(F)cc1` belongs “inactive”.
For `C[C@H]1CN([C@@H](C)CO)C(=O)c2cccc(NS(=O)(=O)c3ccc(F)cc3)c2O[C@@H]1CN(C)C(=O)Nc1cccc2ccccc12` the value was “inactive”; for `Cc1ccc(S(=O)(=O)N[C@@H]2CC[C@@H](CC(=O)N3CCC(Cc4ccccc4)CC3)O[C@H]2CO)cc1`, “inactive”; for `O=C1N[C@H](Cc2c[nH]c3ccccc23)COC(=O)[C@@H](Cc2ccc(F)cc2)CCC=CC[C@H]1CC(=O)N(CCO)Cc1ccccc1`, “inactive”.
To `C[C@@H]1CN([C@@H](C)CO)C(=O)c2cc(NS(=O)(=O)c3ccccc3)ccc2O[C@@H]1CN(C)Cc1ccc(Cl)c(Cl)c1` belongs “active”; to `C[C@@H]1CCCCO[C@H](CN(C)C(=O)c2ccccc2)[C@H](C)CN([C@@H](C)CO)C(=O)c2cc(NC(=O)CCCCCC(=O)Nc3ccccc3N)ccc2O1`, “inactive”; to `C[C@H]1CN([C@@H](C)CO)C(=O)c2c(c3ccccc3n2C)-c2ccccc2CO[C@H]1CN(C)C(=O)Nc1cccc(C(F)(F)F)c1`, “inactive”.
In the case of `COc1ccc(NC(=O)Nc2ccc3c(c2)C(=O)N([C@H](C)CO)C[C@H](C)[C@H](CN(C)Cc2ccc(Oc4ccccc4)cc2)O3)cc1`, the cytotoxicity call is “active”.
Turning to `CC(C)NC(=O)N(C)C[C@@H]1Oc2cc(C#Cc3ccc(F)cc3)ccc2S(=O)(=O)N([C@H](C)CO)C[C@@H]1C`, the cytotoxicity call is “inactive”.
For the molecule `C[C@@H]1CN([C@@H](C)CO)C(=O)Cc2cc(NC(=O)Nc3ccc(C(F)(F)F)cc3)ccc2O[C@@H]1CN(C)Cc1ccc(Oc2ccccc2)cc1`, the cytotoxicity call was “active”.
As to `COc1ccc(C(=O)C=Cc2ccccc2)cc1`, the cytotoxicity call is “inactive”.
As for `C[C@@H]1CN([C@@H](C)CO)C(=O)Cc2cc(NC(=O)CCCCCC(=O)Nc3ccccc3N)ccc2O[C@@H]1CN(C)CC1CCCCC1`, the cytotoxicity call is “inactive”.
For the molecule `NC(=O)C1CCCN1C(=O)C(Cc1c[nH]cn1)NC(=O)C1CCC(=O)N1` (centres undefined), the cytotoxicity call is “inactive”.
Turning to `COc1cccc(CNC(=O)C[C@H]2C=C[C@H](NC(=O)C3CCOCC3)[C@@H](CO)O2)c1`, the cytotoxicity call was “inactive”.
For the molecule `C[C@@H]1CN([C@@H](C)CO)C(=O)c2cccc(NC(=O)Nc3ccccc3)c2O[C@@H]1CN(C)Cc1ccc(Cl)c(Cl)c1`, the cytotoxicity call was “inactive”.
In the case of `COCCOC(=O)N1C(=O)[C@@]2(c3cc(C#CC4=CCCCC4)ccc31)[C@H](C(=O)N1CCc3cc(OC)c(OC)cc3C1)[C@H]1C(=O)O[C@H](c3ccccc3)[C@H](c3ccccc3)N1[C@@H]2c1ccccc1OCCO`, the cytotoxicity call is “active”.
To `C[C@H]1CN([C@@H](C)CO)C(=O)c2cccc(NC(=O)Nc3ccc(F)cc3)c2O[C@@H]1CN(C)Cc1ccc(C(F)(F)F)cc1` belongs “active”; to `Cn1cnc(S(=O)(=O)N[C@H]2CC[C@@H](CC(=O)N3CCN(c4ccccc4)CC3)O[C@H]2CO)c1`, “inactive”; to `CCN(CC)CCN(Cc1ccc(-c2ccc(C(F)(F)F)cc2)cc1)C(=O)Cn1c(SCc2ccc(F)cc2)nc(=O)c2c1CCC2`, “active”.
For `COc1ccc(CN(C)C[C@@H]2OCCCC[C@@H](C)Oc3ccc(NC(=O)Nc4ccccc4)cc3C(=O)N([C@H](C)CO)C[C@@H]2C)cc1` the value was “inactive”.
For the molecule `O=c1ccoc2cc(O)c([C@H]3O[C@H](CO)[C@@H](O)[C@H](O)[C@@H]3O)c(O)c12`, the cytotoxicity call was “inactive”.
Consider `CC(C)(C)[S@](=O)N1Cc2cc(C(=O)N[C@H]3CCN(Cc4ccccc4)C3)nc(-c3cccc(-c4cccnc4)c3)c2[C@@H]1CCO`, for which the cytotoxicity call was “inactive”.
Turning to `CC1(COc2ccc3c(c2)ncn3-c2ccc3cccc(N4CCC(N)CC4)c3n2)COC1`, the cytotoxicity call is “active”.
`C[C@@H]1CN([C@@H](C)CO)C(=O)c2cccc(NC(=O)Nc3cccc4ccccc34)c2O[C@H]1CN(C)S(=O)(=O)c1cccs1`: the cytotoxicity call was “inactive”.
For the molecule `C[C@@H]1CN([C@H](C)CO)C(=O)c2cc(NS(=O)(=O)c3ccccc3)ccc2O[C@@H](C)CCCCO[C@H]1CN(C)S(=O)(=O)c1ccc(Cl)cc1`, the cytotoxicity call is “active”.
On to `Cc1noc(C)c1NC(=O)N(C)C[C@@H]1Oc2ccc(NC(=O)C3CC3)cc2C(=O)N([C@H](C)CO)C[C@H]1C`, for which the cytotoxicity call was “inactive”.
As for `CC(=O)N1Cc2cc(C(=O)NCc3cccc(F)c3)nc(-c3cccc(C4=CCCCC4)c3)c2[C@H]1CCO`, the cytotoxicity call was “active”.
To `C=CCNC(=O)[C@@H]1[C@H]2C(=O)O[C@H](c3ccccc3)[C@H](c3ccccc3)N2[C@H](c2ccc(O)cc2)[C@@]12C(=O)N(C(=O)OCCOC)c1ccc(C#Cc3ccc(OC)cc3)cc12` belongs “inactive”; to `C[C@@H]1CN([C@@H](C)CO)C(=O)Cc2cc(NC(=O)Nc3ccc(C(F)(F)F)cc3)ccc2O[C@@H]1CN(C)C(=O)NC1CCCCC1`, “active”.
For `COc1ccc(S(=O)(=O)Nc2ccc3c(c2)CC(=O)N([C@H](C)CO)C[C@@H](C)[C@H](CN(C)Cc2ccc(-c4ccccc4)cc2)O3)cc1` the value was “active”; for `C[C@@H]1CCCCO[C@H](CN(C)Cc2ccc(C(F)(F)F)cc2)[C@H](C)CN([C@H](C)CO)C(=O)c2cc(NS(=O)(=O)c3ccc(Cl)cc3)ccc2O1`, “inactive”; for `C[C@@H]1CN([C@@H](C)CO)C(=O)c2cc(NC(=O)C3CCCCC3)ccc2O[C@@H](C)CCCCO[C@H]1CN(C)Cc1ccc2c(c1)OCO2`, “inactive”.
